Results from the supplement of paper PMC6555819.

Assays:
Assay in all cases: PBM binding z-score (relative to random genomic background probes); higher = stronger binding; sequences stand for … in GC…GCGATTGACAGCGTAGAATGAAGG
[1] = tested on: FXR:RXRa (NR concentration 270 nM, RXRa partner concentration 90 nM)
In short: (§1)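 Probes were double-stranded and carried 34-nt variable regions with direct-repeat seeds, single-nucleotide variants, half-site ablations and random human genomic background sequences, printed on custom Agilent 4×180K protein-binding microarrays. Arrays were incubated 1 h with ligand-free nuclear receptor dimers in PBS pH 7.4, 2% milk, 0.02% Triton X-100, 1 mM DTT, 0.2 mg/mL BSA and 0.4 mg/ml salmon testes DNA. Antibodies against each partner (one per run) detected binding, and scanned fluorescence was regression-normalized. Binding z-scores use the random background probes as reference.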

[2] = tested on: LXRa:RXRa (NR concentration 270 nM, RXRa partner concentration 90 nM)
In short: as §1

[3] = tested on: LXRa homodimer (NR concentration 270 nM)
In short: as §1

[4] = tested on: LXRb:RXRa (NR concentration 270 nM, RXRa partner concentration 90 nM)
In short: as §1

[5] = tested on: LXRb homodimer (NR concentration 270 nM)
In short: as §1

[6] = tested on: PPARa:RXRa (NR concentration 270 nM, RXRa partner concentration 90 nM)
In short: as §1

[7] = tested on: PPARg:RXRa (NR concentration 180 nM, RXRa partner concentration 90 nM)
In short: as §1

[8] = tested on: PPARg:RXRa 270nM:90nM, anti-RXR (NR concentration 270 nM, RXRa partner concentration 90 nM)
In short: as §1

[9] = tested on: PPARg:RXRa 30nM:10nM, anti-RXR (NR concentration 30 nM, RXRa partner concentration 10 nM)
In short: as §1

[10] = tested on: PPARg:RXRa 90nM:30nM, anti-RXR (NR concentration 90 nM, RXRa partner concentration 30 nM)
In short: as §1

[11] = tested on: PPARg:RXRa DBDmut IVT, anti-RXR (DBD mutation: RXRa K156A/R161A, NR concentration 270 nM, RXRa partner concentration 90 nM)
In short: as §1

[12] = tested on: PPARg:RXRa IVT, anti-PPARg (NR concentration 270 nM, RXRa partner concentration 90 nM)
In short: as §1

[13] = tested on: PPARg DBDmut:RXRa IVT, anti-PPARg (DBD mutation: PPARg1 K132A/R137A, NR concentration 270 nM, RXRa partner concentration 90 nM)
In short: as §1

[14] = tested on: PPARg DBDmut IVT, anti-PPARg (DBD mutation: PPARg1 K132A/R137A, NR concentration 270 nM)
In short: as §1

[15] = tested on: PPARg homodimer (NR concentration 180 nM)
In short: as §1

[16] = tested on: PXR:RXRa (NR concentration 270 nM, RXRa partner concentration 90 nM)
In short: as §1

[17] = tested on: PXR homodimer (NR concentration 270 nM)
In short: as §1

[18] = tested on: RARa:RXR (NR concentration 270 nM, RXRa partner concentration 90 nM)
In short: as §1

[19] = tested on: RARa homodimer (NR concentration 270 nM)
In short: as §1

[20] = tested on: RARb:RXRa (NR concentration 270 nM, RXRa partner concentration 90 nM)
In short: as §1

Sequence	PBM binding z-score [1]	PBM binding z-score [2]	PBM binding z-score [3]	PBM binding z-score [4]	PBM binding z-score [5]	PBM binding z-score [6]	PBM binding z-score [7]	PBM binding z-score [8]	PBM binding z-score [9]	PBM binding z-score [10]	PBM binding z-score [11]	PBM binding z-score [12]	PBM binding z-score [13]	PBM binding z-score [14]	PBM binding z-score [15]	PBM binding z-score [16]	PBM binding z-score [17]	PBM binding z-score [18]	PBM binding z-score [19]	PBM binding z-score [20]
AGAATAAGGTTACCAAAGATCAGGGAAACGCTTG	1.76	5.91	0.165	2.57	-0.0188	2.93	1.84	2.41	0.732	1.67	2.55	2.26	1.2	1.13	0.8	1.03	0.338	1.61	0.942	2.57
TCATATAGGTAAAGGTGAAAGTAGAACGATATGA	1.05	1.4	-0.101	1.28	0.0204	3.29	4.62	4.54	4.45	4.86	4.02	4.56	2.33	2.14	1.55	1.08	-0.104	1.42	0.341	2.02
CCTACTGGGCCAAAAAGGTCGTTGATGCCGATAA	0.402	0.901	0.0143	1.24	-0.786	2.45	1.08	1.81	0.344	1.24	3.16	2.91	-0.0977	-1.31	0.923	1.69	0.426	1.77	0.0186	1.48
TCTCGGAGGACTCGAAGGTCAGAGCTTTCCAGAG	0.838	0.984	-0.429	0.814	-1.14	1.46	-0.316	1.24	2	1.38	1.45	0.0197	-0.446	-1.86	0.353	1.04	-0.316	1.48	-1.07	2.17
AATACAGGGTCACCAGGCCAGAGTAGGTACGAAT	7.09	5.86	0.943	4.55	0.722	6.07	8.01	6.75	3.76	5.35	3.62	5.06	1.5	0.986	2.07	4.02	0.26	5.4	0.737	4.53
AGTCAAAGTTCACTAGGTAAGGTAAGATTCAGCT	5.15	4.75	3.2	3	1.19	4.4	6.73	5.99	3.11	5.44	1.79	4.24	1.06	0.795	2.55	3.83	2.61	3.3	1.36	4.8
GCTCGGAGGACAAGGTCAGATCTTTGTCCGTAGA	2.14	2.12	-0.175	1.87	-0.0535	2.68	0.835	1.44	-0.124	0.769	-0.309	0.755	-0.782	-0.686	0.86	1.87	-0.322	2.22	-0.579	3.52
CCAGACAGGTCAGAAGGTAACTCAGCCTCGATTA	2.82	2.29	0.142	1.7	-0.0467	3.15	1.84	2.26	0.435	1.4	1.41	1.15	-0.393	-1.03	2.19	1.21	0.153	2.1	0.911	3.49
ATCTCTAGGTAACATGTTCAGTGAAAGAGAGGAC	0.248	0.254	-0.139	0.402	0.902	0.519	1.15	1.25	0.432	1.07	3.39	2.6	1.47	1.39	-0.116	0.0539	-0.0105	0.322	-0.388	0.433
CGTCCAAGGTCAAGGTCAGTGAGAGAGACTCGAA	7.65	5.63	1.24	4.59	0.615	6.05	6.16	6.13	2.58	4.79	3.51	4.84	1.23	2.41	3.47	4.79	1.08	5.05	1.59	5.69
AGAACGAGGGCACGCTGACTTGATAGCAGAGTAG	0.758	0.896	-0.482	0.363	-0.85	2.31	2.29	1.85	0.503	1.18	3.96	4.19	0.288	0.937	-0.0871	0.461	-0.269	0.898	-0.516	2.44
CCGACTGGGGCAAAGATTACCATACTCAGTACGA	-0.494	-0.583	-0.45	-0.138	-1.19	1.89	4.52	5.48	3.98	6.06	4.42	3.1	-0.00287	-0.543	0.462	-0.644	-0.342	-0.848	-0.293	0.284
CCTACTGTGCCAAAAAGGTCATTGATGCCGATAA	4.4	4.59	4.4	4.55	1.59	4.73	3.18	3.69	1.41	3	3.31	3.57	0.316	0.475	3.9	4.76	2.5	5.24	2.59	3.99
TGCCAAAGTTCAAAGGTAACGTAAGTATCCACAC	7.28	6.4	4.65	4.85	1.81	5.9	7.61	7.16	4.42	6.78	-0.203	3.58	0.542	1.37	4.73	6.14	4.67	7.24	1.95	5.19
